Assays:
Assay in all cases: log2 ratio of Biotin-Ahx-Ub-VS probe labelling (fragment/DMSO); higher = less target engagement (more negative = stronger competition), active = hit call of the paper (q ≤ 0.05, log2 ratio ≤ -1)
Details in all cases: compound concentration: 200 uM; treatment time: 3 h
ALG13 = molecular target: T1, ALG13 (UniProt Q9NP73)
T1 sequence (whole entry): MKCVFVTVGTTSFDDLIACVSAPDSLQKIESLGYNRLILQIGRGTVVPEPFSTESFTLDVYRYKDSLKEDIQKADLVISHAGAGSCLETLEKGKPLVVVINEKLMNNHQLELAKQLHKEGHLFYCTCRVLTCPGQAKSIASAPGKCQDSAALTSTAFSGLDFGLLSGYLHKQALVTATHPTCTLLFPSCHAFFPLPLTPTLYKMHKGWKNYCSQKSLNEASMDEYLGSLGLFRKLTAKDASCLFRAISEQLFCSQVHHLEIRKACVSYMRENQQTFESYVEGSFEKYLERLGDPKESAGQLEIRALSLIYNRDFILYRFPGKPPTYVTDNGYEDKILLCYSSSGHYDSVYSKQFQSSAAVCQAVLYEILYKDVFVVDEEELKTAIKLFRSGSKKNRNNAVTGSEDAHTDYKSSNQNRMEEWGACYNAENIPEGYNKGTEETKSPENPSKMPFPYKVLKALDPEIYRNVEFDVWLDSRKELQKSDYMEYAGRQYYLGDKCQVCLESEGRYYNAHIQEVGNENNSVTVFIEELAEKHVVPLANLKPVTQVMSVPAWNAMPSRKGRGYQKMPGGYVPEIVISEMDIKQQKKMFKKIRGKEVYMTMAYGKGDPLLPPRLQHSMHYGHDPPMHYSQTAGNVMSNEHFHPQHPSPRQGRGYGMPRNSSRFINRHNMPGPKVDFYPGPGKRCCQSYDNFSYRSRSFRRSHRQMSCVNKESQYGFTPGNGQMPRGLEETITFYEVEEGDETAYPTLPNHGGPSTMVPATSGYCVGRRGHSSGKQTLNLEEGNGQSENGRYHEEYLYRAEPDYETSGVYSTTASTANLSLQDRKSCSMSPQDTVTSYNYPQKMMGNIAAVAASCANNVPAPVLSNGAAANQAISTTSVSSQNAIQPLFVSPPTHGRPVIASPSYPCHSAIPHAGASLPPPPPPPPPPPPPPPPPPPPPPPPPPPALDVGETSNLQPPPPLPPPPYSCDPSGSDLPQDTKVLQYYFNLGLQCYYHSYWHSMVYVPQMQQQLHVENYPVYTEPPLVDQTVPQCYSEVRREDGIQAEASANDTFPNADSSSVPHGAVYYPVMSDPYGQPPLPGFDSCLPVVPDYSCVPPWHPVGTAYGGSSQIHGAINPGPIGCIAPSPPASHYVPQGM
Outline: (§1)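 Average log2 ratios of fragment over vehicle were obtained by unpaired t-test from global-median-normalised Spectronaut label-free quantities. Proteins with ≥2 unique peptides were included. HEK293T lysate (495 µg per sample) was treated in triplicate with fragment at 200 µM or vehicle for 3 h, then with Biotin-Ahx-Ub-VS at 0.5 µM final for 1 h, and labelled DUBs were NeutrAvidin-enriched and run by diaPASEF LC-MS/MS.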

ATXN3 = ATXN3 (UniProt P54252)
Outline: as §1

BAP1 = molecular target: T2, BAP1 (UniProt Q92560)
T2 sequence (whole entry): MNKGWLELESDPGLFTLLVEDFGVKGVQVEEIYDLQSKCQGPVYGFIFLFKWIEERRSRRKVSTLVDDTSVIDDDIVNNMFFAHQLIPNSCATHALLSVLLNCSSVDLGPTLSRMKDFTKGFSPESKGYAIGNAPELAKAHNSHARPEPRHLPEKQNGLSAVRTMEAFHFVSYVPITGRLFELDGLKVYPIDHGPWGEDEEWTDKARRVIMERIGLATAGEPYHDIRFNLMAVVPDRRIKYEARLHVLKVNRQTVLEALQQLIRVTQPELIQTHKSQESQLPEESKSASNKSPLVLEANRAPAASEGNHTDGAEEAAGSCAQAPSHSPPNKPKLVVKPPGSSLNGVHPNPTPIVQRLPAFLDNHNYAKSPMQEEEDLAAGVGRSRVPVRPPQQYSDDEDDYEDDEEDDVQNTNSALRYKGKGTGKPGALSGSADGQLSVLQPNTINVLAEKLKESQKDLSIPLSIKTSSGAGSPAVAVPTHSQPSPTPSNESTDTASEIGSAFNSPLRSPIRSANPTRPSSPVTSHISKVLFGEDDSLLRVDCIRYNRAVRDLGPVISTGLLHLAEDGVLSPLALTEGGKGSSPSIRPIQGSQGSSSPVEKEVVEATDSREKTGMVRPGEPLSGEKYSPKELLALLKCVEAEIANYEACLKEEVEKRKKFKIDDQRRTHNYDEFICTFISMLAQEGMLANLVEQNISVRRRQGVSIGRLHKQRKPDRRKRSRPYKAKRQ
Outline: as §1

EIF3F = EIF3F (UniProt O00303)
Outline: as §1

EIF3H = EIF3H (UniProt O15372)
Outline: as §1

FAM105A = molecular target: T3, FAM105A (UniProt Q9NUU6)
T3 sequence (whole entry): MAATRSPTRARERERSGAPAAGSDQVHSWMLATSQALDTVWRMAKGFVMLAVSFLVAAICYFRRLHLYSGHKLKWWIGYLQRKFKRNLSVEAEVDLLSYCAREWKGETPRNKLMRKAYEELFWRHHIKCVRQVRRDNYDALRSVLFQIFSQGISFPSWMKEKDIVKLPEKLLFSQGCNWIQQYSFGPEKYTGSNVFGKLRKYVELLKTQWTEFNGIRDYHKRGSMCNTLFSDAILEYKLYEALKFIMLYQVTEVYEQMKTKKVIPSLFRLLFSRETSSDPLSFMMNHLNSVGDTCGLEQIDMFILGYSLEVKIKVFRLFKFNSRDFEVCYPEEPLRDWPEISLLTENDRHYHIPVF
Outline: as §1

OTUB1 = OTUB1 (UniProt Q96FW1)
Outline: as §1

OTUD4 = molecular target: T4, OTUD4 (UniProt Q01804)
T4 sequence (whole entry): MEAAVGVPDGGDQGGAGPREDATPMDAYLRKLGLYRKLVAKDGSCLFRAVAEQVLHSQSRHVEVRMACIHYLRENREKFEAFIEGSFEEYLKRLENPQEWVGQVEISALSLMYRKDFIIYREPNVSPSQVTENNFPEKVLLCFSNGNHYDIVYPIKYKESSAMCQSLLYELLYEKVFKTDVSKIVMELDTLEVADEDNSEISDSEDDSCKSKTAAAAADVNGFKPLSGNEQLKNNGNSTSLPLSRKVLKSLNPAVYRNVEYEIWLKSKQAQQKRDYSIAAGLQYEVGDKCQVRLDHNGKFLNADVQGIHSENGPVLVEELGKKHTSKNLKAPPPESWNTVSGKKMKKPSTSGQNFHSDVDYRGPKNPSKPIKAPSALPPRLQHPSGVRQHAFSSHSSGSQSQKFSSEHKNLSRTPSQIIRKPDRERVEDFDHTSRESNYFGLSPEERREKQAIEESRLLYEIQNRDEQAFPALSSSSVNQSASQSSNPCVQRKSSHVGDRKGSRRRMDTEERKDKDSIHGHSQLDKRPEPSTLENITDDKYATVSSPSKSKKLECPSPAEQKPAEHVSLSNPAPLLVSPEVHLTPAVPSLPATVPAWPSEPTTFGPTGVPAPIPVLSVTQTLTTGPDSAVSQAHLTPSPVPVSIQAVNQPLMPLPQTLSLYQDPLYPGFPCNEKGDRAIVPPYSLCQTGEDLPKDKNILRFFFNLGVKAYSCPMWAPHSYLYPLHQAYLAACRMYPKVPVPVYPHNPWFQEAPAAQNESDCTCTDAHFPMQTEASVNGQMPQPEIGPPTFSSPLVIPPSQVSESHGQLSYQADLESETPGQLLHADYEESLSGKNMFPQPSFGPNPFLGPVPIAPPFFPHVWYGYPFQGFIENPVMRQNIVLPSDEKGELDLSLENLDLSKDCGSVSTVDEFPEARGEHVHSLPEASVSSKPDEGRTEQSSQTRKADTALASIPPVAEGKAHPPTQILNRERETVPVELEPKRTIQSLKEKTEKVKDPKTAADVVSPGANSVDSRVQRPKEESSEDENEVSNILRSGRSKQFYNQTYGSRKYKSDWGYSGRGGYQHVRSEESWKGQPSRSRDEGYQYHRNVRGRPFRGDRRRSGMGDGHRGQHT
Outline: as §1

OTUD5 = molecular target: T5, OTUD5 (UniProt Q96G74)
T5 sequence (whole entry): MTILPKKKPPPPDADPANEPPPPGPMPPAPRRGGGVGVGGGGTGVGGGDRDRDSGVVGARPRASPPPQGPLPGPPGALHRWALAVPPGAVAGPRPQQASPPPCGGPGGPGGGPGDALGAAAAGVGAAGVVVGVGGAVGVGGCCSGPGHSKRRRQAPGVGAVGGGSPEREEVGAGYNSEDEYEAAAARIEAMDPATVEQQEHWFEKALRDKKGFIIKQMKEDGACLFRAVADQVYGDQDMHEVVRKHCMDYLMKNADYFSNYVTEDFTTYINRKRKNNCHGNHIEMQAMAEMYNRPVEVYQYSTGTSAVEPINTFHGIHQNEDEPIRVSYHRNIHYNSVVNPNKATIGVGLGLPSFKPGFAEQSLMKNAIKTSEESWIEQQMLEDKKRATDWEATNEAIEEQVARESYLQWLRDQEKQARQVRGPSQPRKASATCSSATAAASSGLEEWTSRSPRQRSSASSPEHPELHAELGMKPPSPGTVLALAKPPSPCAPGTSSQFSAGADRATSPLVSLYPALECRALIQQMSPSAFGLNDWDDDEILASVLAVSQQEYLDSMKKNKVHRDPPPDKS
Outline: as §1

Measured: log2 ratio of Biotin-Ahx-Ub-VS probe labelling

Chain of EIF3F (O00303 whole entry): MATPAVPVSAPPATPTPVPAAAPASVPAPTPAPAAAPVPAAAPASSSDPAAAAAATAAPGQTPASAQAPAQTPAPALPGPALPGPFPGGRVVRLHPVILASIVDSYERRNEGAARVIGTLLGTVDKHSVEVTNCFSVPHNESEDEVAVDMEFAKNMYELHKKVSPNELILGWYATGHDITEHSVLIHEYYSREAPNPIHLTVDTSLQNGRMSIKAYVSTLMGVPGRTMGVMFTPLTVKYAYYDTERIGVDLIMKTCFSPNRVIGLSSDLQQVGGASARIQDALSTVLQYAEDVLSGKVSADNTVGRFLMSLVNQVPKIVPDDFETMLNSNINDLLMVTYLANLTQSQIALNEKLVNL
Chain of OTUB1 (Q96FW1 whole entry): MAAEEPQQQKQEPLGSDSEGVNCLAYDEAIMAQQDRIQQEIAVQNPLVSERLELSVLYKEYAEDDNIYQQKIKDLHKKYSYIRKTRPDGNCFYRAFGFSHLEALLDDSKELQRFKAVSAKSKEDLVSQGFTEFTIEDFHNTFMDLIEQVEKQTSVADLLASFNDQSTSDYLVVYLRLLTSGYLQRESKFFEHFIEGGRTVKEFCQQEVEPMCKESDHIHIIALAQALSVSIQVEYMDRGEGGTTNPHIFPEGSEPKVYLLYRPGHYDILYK
Chain of EIF3H (O15372 whole entry): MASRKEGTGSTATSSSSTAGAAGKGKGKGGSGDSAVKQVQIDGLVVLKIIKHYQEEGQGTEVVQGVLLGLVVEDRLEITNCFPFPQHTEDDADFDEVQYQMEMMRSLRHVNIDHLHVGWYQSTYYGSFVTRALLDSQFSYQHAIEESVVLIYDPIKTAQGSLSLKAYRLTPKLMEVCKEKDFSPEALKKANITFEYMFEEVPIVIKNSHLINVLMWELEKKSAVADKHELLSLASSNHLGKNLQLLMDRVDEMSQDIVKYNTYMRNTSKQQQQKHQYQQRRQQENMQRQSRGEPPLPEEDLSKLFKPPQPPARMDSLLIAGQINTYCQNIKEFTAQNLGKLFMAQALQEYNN
Chain of ATXN3 (P54252 whole entry): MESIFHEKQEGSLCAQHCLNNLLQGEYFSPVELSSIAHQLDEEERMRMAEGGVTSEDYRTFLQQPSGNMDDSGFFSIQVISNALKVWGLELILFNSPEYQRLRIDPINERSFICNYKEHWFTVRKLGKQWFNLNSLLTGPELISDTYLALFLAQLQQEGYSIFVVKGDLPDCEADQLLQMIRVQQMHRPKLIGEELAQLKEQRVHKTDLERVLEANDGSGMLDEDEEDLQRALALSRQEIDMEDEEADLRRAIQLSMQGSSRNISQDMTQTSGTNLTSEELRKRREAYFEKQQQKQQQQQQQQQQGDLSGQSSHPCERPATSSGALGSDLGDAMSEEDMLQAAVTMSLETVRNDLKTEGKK

Cc1ccc(CN(CCO)C(=O)CCl)cc1
active: BAP1 -1.12
inactive: ALG13 0.163 | ATXN3 -0.225 | EIF3F 0.0155 | EIF3H 0.0625 | FAM105A 0.0195 | OTUB1 -0.0318 | OTUD4 -0.355 | OTUD5 -0.372

Source: the supplement of paper PMC11732987, “Enantioselective OTUD7B fragment discovery through chemoproteomics screening and high-throughput optimisation” (Communications Chemistry, 2025)
